Laboratory results as given in PubChem BioAssay (Tox21).
Calls of active or inactive are those of the source. A call without a number means that no potency is given here. Calls come from the whole dose curve; as a rule, active = well fitted activation curve with a large enough effect in the repeat runs; inconclusive = weak or mixed curves; inactive = flat fitted curve, though single readings scatter.

Biological target: KiSS-1 receptor (Homo sapiens) (UniProt Q969F8)
Test: Human kisspeptin (KISS1R) small molecule agonists, calcium flux assay in KISS1R-HEK293 cells (AID 1920064)
How it was run: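 Cell line: HEK293, stable human KISS1R. Dye loading 1 h at 37 C after 18 h culture. Read: kinetic fluorescence, 480/540 nm, 3 min at 1 s intervals.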

KiSS-1 receptor (Homo sapiens), sequence (Q969F8 whole entry, looked up): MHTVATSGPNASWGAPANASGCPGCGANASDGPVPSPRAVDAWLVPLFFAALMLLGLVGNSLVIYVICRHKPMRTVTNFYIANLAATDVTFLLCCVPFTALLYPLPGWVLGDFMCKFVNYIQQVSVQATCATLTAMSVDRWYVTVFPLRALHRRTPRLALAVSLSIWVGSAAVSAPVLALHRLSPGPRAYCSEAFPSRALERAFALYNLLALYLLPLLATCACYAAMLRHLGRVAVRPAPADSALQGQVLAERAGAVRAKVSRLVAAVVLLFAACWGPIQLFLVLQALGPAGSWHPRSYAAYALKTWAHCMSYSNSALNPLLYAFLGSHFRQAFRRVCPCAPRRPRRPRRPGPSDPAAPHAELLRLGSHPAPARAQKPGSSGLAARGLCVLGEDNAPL

Row | Structure (SMILES) | Potency
1 | CCNc1nc(NC(C)C)nc(OC)n1 | inactive
2 | CCOS(=O)(=O)OCC | inactive
3 | Cc1cccc(N)c1 | inactive
4 | N#CSCSC#N | inactive
5 | c1ccc2sc(SNC3CCCCC3)nc2c1 | inactive
6 | N#Cc1ccccc1N | inactive
7 | c1ccc2c(c1)oc1ccccc12 | inactive
8 | O=c1[nH]c(=O)[nH]c(=O)[nH]1 | inactive
9 | CCCCCCCCCCCCCCn1cc[n+](C)c1 | inactive
10 | CC(C)(C)OOC(=O)c1ccccc1 | inactive
11 | [O]=[Cr][O][Cr]=[O] | inactive
12 | CCN(CC)CCN1C(=O)CN=C(c2ccccc2F)c2cc(Cl)ccc21 | inactive
13 | C[N+]1(C)CCCCC1 | inactive
14 | ClC(Cl)=C(Cl)C(Cl)=C(Cl)Cl | inactive
15 | CCOc1cc(C=O)ccc1O | inactive
16 | Nc1ccc(Cl)cc1N | inactive
17 | Clc1cccc(Cl)c1Cl | inactive
18 | Cc1ccc(OP(=O)(Oc2ccc(C)cc2)Oc2ccc(C)cc2)cc1 | inactive
19 | CCC(C)(C)c1ccc(O)cc1 | inactive
20 | COC(C)(C)C | inactive
21 | CCOP(=S)(OCC)SCSC(C)(C)C | inactive

Row | Structure (SMILES) | Potency
22 | CC(C=O)Cc1ccc2c(c1)OCO2 (stereo not drawn) | inactive
23 | N#Cc1c(Cl)c(Cl)c(Cl)c(C#N)c1Cl | inactive
24 | c1cc2c(c(N3CCNCC3)c1)OCCO2 | inactive
25 | ClCC(Br)CBr (stereo not drawn) | inactive
26 | CCCCCCCCCCCC(=O)O | inactive
27 | CC(C)(C)CC(C)(C)c1ccc(O)cc1 | inactive
28 | C=CC(C)=O | inactive
29 | C=CCO | inactive
30 | O=[N+]([O-])c1cc([As](=O)(O)O)ccc1O | inactive
31 | CCOC(=O)N(C)N=O | inactive
32 | ClCCBr | inactive
33 | CCC1(c2ccccc2)CCC(=O)NC1=O (stereo not drawn) | inactive
34 | CC(C)OC(=O)Cc1ccccc1 | inactive
35 | C1CN2CCN1CC2 | inactive
36 | N#CCC#N | inactive
37 | CCOc1nc(F)cc2nc(S(=O)(=O)Nc3c(Cl)cccc3Cl)nn12 | inactive
38 | Clc1ccc(COC(Cn2ccnc2)c2ccc(Cl)cc2Cl)cc1 (stereo not drawn) | inactive
39 | CC12CC1(C)C(=O)N(c1cc(Cl)cc(Cl)c1)C2=O (stereo not drawn) | inactive
40 | O=C/C=C/c1ccccc1 | inactive
41 | Nc1ccc([As](=O)(O)O)cc1 | inactive
42 | Cl[C@H]1OCCO[C@@H]1Cl | inactive

Row | Structure (SMILES) | Potency
43 | Oc1ccc(-c2ccccc2)cc1 | inactive
44 | CCC[CH2][Sn]([Cl])([Cl])[Cl] | inactive
45 | CNc1cnn(-c2cccc(C(F)(F)F)c2)c(=O)c1Cl | inactive
46 | CCCCCCCCCCCC[N+](C)(C)CCOc1ccccc1 | inactive
47 | C[CH2][Hg][S]c1ccccc1C(=O)O | inactive
48 | O=[N+]([O-])O[C@H]1CO[C@H]2[C@@H]1OC[C@H]2O[N+](=O)[O-] | inactive
49 | O=C(NC(=O)c1ccccc1Cl)Nc1ccc(OC(F)(F)F)cc1 | inactive
50 | CN=C=S | inactive
51 | C=C(C#N)CCC#N | inactive
52 | O=C/C=C/c1ccco1 | inactive
53 | Cc1ccc2c(C)cccc2c1 | inactive
54 | C=CC(=O)OCC(CC)CCCC (stereo not drawn) | inactive
55 | CCCCCCCCCCCCBr | inactive
56 | CC(C)OC(=S)S | inactive
57 | CCCCCCCCCc1ccc(O)cc1 | inactive
58 | N#Cc1cccc(C#N)c1 | inactive
59 | CCCCCCCCCCCC#N | inactive
60 | N#CCCC#N | inactive
61 | CCOC(=S)S | inactive
62 | Cc1cc(Cl)ccc1OCCCC(=O)O | inactive
63 | Cc1ccc(CCl)cc1 | inactive
